# Reference: PubChem BioAssay (EPA / NIEHS)
# Results filed as inconclusive are left out. Active and inactive are the calls of the source. How the source made its calls, unless noted: active means hit-call score of the fitted dose curve at least 0.9, where 1 is the maximum; inactive means score below 0.9.
# Legend:
# [1] = read-out: Vascular cell adhesion molecule 1 (VCAM1), VCAM1 (gene 7412); test: BSK_MyoF_VCAM1: BioMAP Diversity Plus: MyoF Assay for Vascular cell adhesion molecule 1 (VCAM1) Biomarker Activity (AID 2284231); settings: primary human lung fibroblasts
# In short: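 Primary human lung fibroblasts were dosed with test chemical for 24 h, then cell-surface VCAM-1 was measured by ELISA. Activity was fitted in the positive direction against DMSO as negative control and baseline.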
# [2] = read-out: Collagen I, COL1A1 (gene 1277); test: BSK_MyoF_CollagenI: BioMAP Diversity Plus: MyoF Assay for Collagen I Biomarker Activity (AID 2284238); settings: primary human lung fibroblasts
# In short: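 Human lung fibroblasts were exposed to test chemical for 24 h, then Collagen I was quantified by ELISA. Activity was fitted in the increasing direction against DMSO as the negative control and baseline.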
# [3] = read-out: Collagen III, COL3A1 (gene 1281); test: BSK_MyoF_CollagenIII: BioMAP Diversity Plus: MyoF Assay for Collagen III Biomarker Activity (AID 2284239); settings: primary human lung fibroblasts
# In short: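 Human lung fibroblasts were dosed with chemicals and, 24 hours later, collagen III was measured by ELISA. Activity was fitted in the positive direction against the DMSO negative-control baseline.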
# [4] = UKN4_HCS_LUHMES_cell_viability: Viability Assessment in the University of Konstanz (UKN) Leist Lab Neurite Outgrowth Assay in human LUHMES cells (UKN4) (AID 2284232)
# In short: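 Viability was read by high-content imaging of calcein-AM/H-33342-stained cells after 24 h toxicant exposure, staining included. Cells: human LUHMES on day 2 of dopaminergic differentiation, dosed shortly after attachment; DMSO baseline, bidirectional curve fitting.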
# [5] = UKN2_HCS_IMR90_cell_viability: Viability Assessment in the University of Konstanz (UKN) Leist Lab Neural Crest Cell Migration Assay in human induced IMR90 Pluripotent Stem Cells (UKN2) (AID 2284233);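 further: viability of neural crest cells differentiated from IMR90 iPSC measured by calcein-AM fluorescence imaging; cells exposed to compound for 24 h after a 24 h migration phase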
# In short: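 cMINC format, iPSC-derived neural crest (IMR90); 24 h migration (EGF/FGF, N2-S), then 24 h toxicant. Calcein-AM/H-33342 stain 30 min; fluorescence intensity by HCS; DMSO-normalised, bidirectional fitting.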
# [6] = TAMU_HCS_1.5hr_SingleDonor1434_Cytotoxicity: Cytotoxicity Assessment using High-content Screening (HCS) Fluorescent Imaging for the Texas A&M University (TAMU) 1.5-hr Human Induced Pluripotent Stem Cell (iPSC)-derived Cardiotoxicity Assay (AID 2284234; active means hit-call score of the fitted dose curve at least 0.9, where 1 is the maximum)
# In short: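 Nuclear counts from Hoechst 33342 imaging define cytotoxicity here, with EC10 (10% cell-count loss relative to DMSO) as point of departure. iPSC cardiomyocytes received 0.2-100 uM test chemical in 0.5% DMSO for 1.5 h at 37 C.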
# [7] = TAMU_PeakParms_SingleDonor1434_QT: Texas A&M University (TAMU) 1.5-hr Human Induced Pluripotent Stem Cell (iPSC)-derived Cardiomyocytes Calcium (Ca+2) Flux Assay for Cardiotoxicity: QT (decay-rise ratio) (AID 2284235; active means hit-call score of the fitted dose curve at least 0.9, where 1 is the maximum)
# Experimental: TAMU_PeakParms is a cell-based, multiplexed-readout assay that uses iPSC-derived cardiomyocytes with measurements taken at 1.5 hours after chemical dosing in a microplate: 384-well plate.TAMU_PeakParms_SingleDonor1434_QT is a phenotype derived from the decay.rise.ratio.avg parameter and uses an EC05 as its POD (5% increase in decay/rise ratio, compared to controls). Decay.Rise.Ratio.Average measures as the average ratio between the rise time and the decay time of the calcium flux, using Fluorescence intensity as a functional reporter from Calcium (Ca+2) flux assay technology. Before modeling, data is preprocessed to remove data points where there is a cessation of beating (where peak.freq.avg equals 0) and data points after they develop of a severe notch phenotype in order to avoid capturing non monotonic effects related to an advanced pathology.Data from the assay component TAMU_PeakParms_SingleDonor1434_QT was analyzed into 1 assay endpoints. This assay endpoint, TAMU_PeakParms_SingleDonor1434_QT_Prolongation, was analyzed in the positive analysis fitting direction relative to DMSO as the negative control and baseline of activity. Using a type of functional reporter, gain-of-signal activity can be used to understand changes in the cardiac function. […]
# [8] = CCTE_Mundy_HCI_Cortical_NOG_NeuronCount: CCTE's Neurite Outgrowth Assay in rat cortical cells for Neuron Count, Mundy Lab (AID 2284236; active means hit-call score of the fitted dose curve at least 0.9, where 1 is the maximum;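 further: neurons counted by imaging betaIII-tubulin and Hoechst stained cortical cells; cells exposed to compound for about 48 hours before fixation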)
# In short: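 Read-out: neuron number by high-content imaging of betaIII-tubulin (Alexa Fluor-488) and Hoechst-labelled rat primary cortical cells.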
# [9] = CCTE_Mundy_HCI_Cortical_NOG_BPCount: CCTE's Neurite Outgrowth Assay in rat cortical cells for Branch Point Count, Mundy Lab (AID 2284237);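 further: branch points counted about two days after chemical exposure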
# In short: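 Measured 50.33 h after dosing, this morphology endpoint uses rat primary cortical cultures labelled for betaIII-tubulin. Branch points are quantified by high-content imaging, with DMSO as negative control and baseline.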
# [10] = CCTE_Mundy_HCI_hNP1_Casp3_7: CCTE's Caspase-Glo 3/7 Assay in human neuroprogenitor cells for Apoptosis, Mundy Lab (AID 2284240)
# In short: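 Neuroepithelial-lineage stem cells from WA09 embryonic cells were treated with chemicals after 40–44 h of culture. Twenty-four hours later, caspase-3/7 activation was detected luminescently after a 30 min room-temperature reagent step, with DMSO as baseline.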
smiles,measurement,setting,value
CCN(CC)C(=O)N(CC)CC,outcome,[1],inactive
same,outcome,[2],inactive
same,outcome,[3],inactive
CC(C=O)Cc1ccc(C(C)(C)C)cc1 (stereo unspecified),outcome,[1],inactive
same,outcome,[2],inactive
same,outcome,[3],inactive
O=C1OC2(c3ccccc31)c1ccc(O)c(Br)c1Oc1c2ccc(O)c1Br,outcome,[1],inactive
same,outcome,[2],inactive
same,AC50,[3],20 µM (active)
CC1(C)C2=CCCC(C)(C)[C@]23CC[C@H]1C3,AC50,[1],31.9 µM (active)
same,AC50,[2],30.4 µM (active)
same,AC50,[3],39 µM (active)
CC(C)(N=C=O)c1cccc(C(C)(C)N=C=O)c1,outcome,[1],inactive
same,outcome,[2],inactive
same,outcome,[3],inactive
CN(c1nccc(=O)[nH]1)C1CCN(c2nc3ccccc3n2Cc2ccc(F)cc2)CC1,AC50,[1],3.1 µM (active)
same,outcome,[2],inactive
same,outcome,[3],inactive
O=C1OC[C@H](Cc2cccc(O)c2)[C@H]1Cc1cccc(O)c1,outcome,[1],inactive
same,outcome,[2],inactive
same,outcome,[3],inactive
C[C@@H]1CCN(C(=O)[C@H](CCCN=C(N)N)NS(=O)(=O)c2cccc3c2NC[C@H](C)C3)[C@@H](C(=O)O)C1,outcome,[1],inactive
same,outcome,[2],inactive
same,outcome,[3],inactive
CS(=O)(=O)c1ccc(C2=C(c3ccccc3)C(=O)OC2)cc1,outcome,[1],inactive
same,outcome,[2],inactive
same,outcome,[3],inactive
Oc1c(Cl)cc(Cl)c(Cl)c1Cc1c(O)c(Cl)cc(Cl)c1Cl,AC50,[1],0.555 µM (active)
same,AC50,[4],18.3 µM (active)
same,AC50,[5],3.18 µM (active)
same,AC50,[6],14.9 µM (active)
same,outcome,[7],inactive
same,AC50,[8],50 µM (active)
same,AC50,[9],10.4 µM (active)
same,AC50,[2],0.215 µM (active)
same,AC50,[3],6.62 µM (active)
same,AC50,[10],27 µM (active)
CC=Cc1ccc(OCC)c(O)c1,outcome,[1],inactive
same,outcome,[2],inactive
same,outcome,[3],inactive
IC(I)I,outcome,[1],inactive
same,outcome,[2],inactive
same,outcome,[3],inactive
CCCCCC(C=O)=Cc1ccccc1,AC50,[1],34.2 µM (active)
same,outcome,[2],inactive
same,outcome,[3],inactive
